Results filed as inconclusive are left out. The source holds several records for some structures; these can differ, active in one and inactive in another. Activity calls are given as the source filed them. The calls were made as follows, unless noted: active = hit-call score of the fitted dose curve at least 0.9, where 1 is the maximum; inactive = score below 0.9.
Assays:
[1] = ATG_TCF_b_cat_CIS: Attagene CIS-FACTORIAL HepG2 Assay for human T-Cell-Factor with beta-catenin (TCF/b-cat) (AID 2282965); conditions: HepG2 TCF/beta-catenin cis-reporter transcription, actives raise or lower the signal
How it was run: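 Cells of the HepG2 line carry transiently transfected reporter units whose promoters respond to endogenous factors. Twenty-four hours post-dosing, reporter mRNA induction is measured by fluorescent RT-PCR and capillary electrophoresis, with DMSO as baseline.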

[2] = ATG_TAL_CIS: Attagene CIS-FACTORIAL HepG2 Assay for human TAL Basal Promoter (AID 2282966); conditions: HepG2 Attagene cis-factorial TAL promoter reporter; actives raise or lower the signal;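 also: background control endpoint measuring basal TAL promoter reporter mRNA not a specific factor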
How it was run: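 Fluorescence of labelled reporter cDNA fragments, resolved by capillary electrophoresis, gave the readout. Human HepG2 liver cells carried transiently transfected cis-element reporter units and were treated for 24 hours; activity was fitted bidirectionally against DMSO.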

[3] = ATG_TGFb_CIS: Attagene CIS-FACTORIAL HepG2 Assay for human Transforming Growth Factor (TGF) (AID 2282967); conditions: HepG2 Attagene CIS TGFb reporter, mRNA transcription; actives raise or lower the signal
How it was run: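 Transient MRTU transfection of HepG2 (FuGene 6). Dose 24 h. TriZol RNA, oligo(dT) RT, PCR, 6-FAM primer extension, HpaI cut, CE. Bidirectional fit, DMSO = baseline.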

[4] = ATG_VDRE_CIS: Attagene CIS-FACTORIAL HepG2 Assay for human Vitamin D Receptor Element (VDRE) (AID 2282968); conditions: HepG2 VDRE cis-reporter transcription, actives raise or lower the signal
How it was run: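 Cell-based multiplexed reporter format in human liver HepG2 cells, 24 h post-dose. Fluorescence from capillary electrophoresis of reporter cDNA gives the signal, with DMSO as negative control and baseline.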

[5] = target: Nuclear receptor subfamily 1 group I member 3 (Homo sapiens) (UniProt Q14994); test: ATG_CAR_TRANS: Attagene TRANS-FACTORIAL HepG2 Assay for human Constitutive Androstane Receptor (CAR) (AID 2282969; active = hit-call score of the fitted dose curve at least 0.9, where 1 is the maximum;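 also: activators raise reporter mRNA above DMSO so AC50 marks induction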); conditions: HepG2 Attagene TRANS-FACTORIAL CAR reporter
How it was run: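 HepG2 cells transiently transfected with GAL4-UAS reporter units; TRANS format reads activity of exogenous chimeric NR-Gal4 protein. After 24 h dosing, reporter mRNA quantified by RT-PCR, 6-FAM labelling and capillary electrophoresis; gain of signal fitted against DMSO.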

[6] = target: Estrogen receptor (Homo sapiens) (UniProt P03372); test: ATG_ERa_TRANS: Attagene TRANS-FACTORIAL HepG2 Assay for human Estrogen Receptor alpha (ERa) (AID 2282970; active = hit-call score of the fitted dose curve at least 0.9, where 1 is the maximum); conditions: HepG2 Attagene TRANS ERa GAL4 reporter, mRNA
How it was run: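 Human liver HepG2, transient transfection of multiple GAL4-UAS reporter units; TRANS format (exogenous NR-Gal4 chimera). 24 h dosing. Readout: reporter mRNA, RT-PCR, 6-FAM primer extension, HpaI digest, capillary electrophoresis. Positive direction vs DMSO.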

[7] = target: Steroid hormone receptor ERR1 (Homo sapiens) (UniProt P11474); test: ATG_ERRa_TRANS: Attagene TRANS-FACTORIAL HepG2 Assay for human Estrogen-Related Receptor alpha (ERRa) (AID 2282971; active = hit-call score of the fitted dose curve at least 0.9, where 1 is the maximum); conditions: HepG2 Attagene TRANS reporter, ERRa transactivation
How it was run: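 Reporter transcript induction was quantified by RT-PCR and capillary electrophoresis of FAM-labelled, HpaI-cut products after 24 h treatment of HepG2 cells carrying transiently transfected GAL4-UAS reporter units and an exogenous ERRa-Gal4 fusion; activity scored as increase over DMSO.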

[8] = target: X-box-binding protein 1 (Homo sapiens) (UniProt P17861); test: ATG_Xbp1_CIS: Attagene CIS-FACTORIAL HepG2 Assay for human X-box Binding Protein 1 (XBP1) (AID 2282972); conditions: HepG2 XBP1 cis-element reporter, Attagene multiplex; actives raise or lower the signal
How it was run: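 HepG2, transient MRTU transfection (cis-promoter driven), 24 h compound exposure. Total RNA → oligo(dT) RT → PCR → 6-FAM labeling → HpaI cut → CE. Bidirectional fit vs DMSO.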

[9] = ATG_M_19_TRANS: Attagene TRANS-FACTORIAL HepG2 Assay for M19 Transcription Factor (Internal Marker) (AID 2282974; active = hit-call score of the fitted dose curve at least 0.9, where 1 is the maximum); conditions: HepG2 Attagene TRANS-FACTORIAL M19 internal marker reporter
How it was run: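 Multiplexed TRANS format: HepG2 liver cells bearing transient GAL4-UAS reporter units, chemical treatment 24 h, reporter transcripts quantified by RT-PCR plus capillary electrophoresis. DMSO defines baseline.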

[10] = ATG_GAL4_TRANS: Attagene TRANS-FACTORIAL HepG2 Assay for GAL4 (Internal Marker) (AID 2282976; active = hit-call score of the fitted dose curve at least 0.9, where 1 is the maximum); conditions: HepG2 Attagene TRANS GAL4 internal marker reporter
How it was run: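 First, HepG2 cells were transfected with reporter units under GAL4-UAS control. Next, they were treated with chemical for 24 h. Finally, RNA was reverse-transcribed, PCR-amplified, FAM-labelled and resolved by capillary electrophoresis, with induction scored against DMSO.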

Sequence of Nuclear receptor subfamily 1 group I member 3 (Homo sapiens) (Q14994 whole entry, looked up, the tested form may be a part): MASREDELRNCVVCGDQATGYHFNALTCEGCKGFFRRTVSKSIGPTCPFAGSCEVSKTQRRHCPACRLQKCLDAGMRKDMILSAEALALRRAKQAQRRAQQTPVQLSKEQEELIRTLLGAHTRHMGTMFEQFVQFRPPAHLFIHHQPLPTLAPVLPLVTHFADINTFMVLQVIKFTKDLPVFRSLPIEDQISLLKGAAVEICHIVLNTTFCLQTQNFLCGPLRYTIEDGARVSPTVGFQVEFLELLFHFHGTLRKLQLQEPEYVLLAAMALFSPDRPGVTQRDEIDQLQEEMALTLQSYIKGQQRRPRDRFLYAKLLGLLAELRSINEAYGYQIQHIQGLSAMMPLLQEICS
Sequence of Steroid hormone receptor ERR1 (Homo sapiens) (P11474 whole entry, looked up, the tested form may be a part): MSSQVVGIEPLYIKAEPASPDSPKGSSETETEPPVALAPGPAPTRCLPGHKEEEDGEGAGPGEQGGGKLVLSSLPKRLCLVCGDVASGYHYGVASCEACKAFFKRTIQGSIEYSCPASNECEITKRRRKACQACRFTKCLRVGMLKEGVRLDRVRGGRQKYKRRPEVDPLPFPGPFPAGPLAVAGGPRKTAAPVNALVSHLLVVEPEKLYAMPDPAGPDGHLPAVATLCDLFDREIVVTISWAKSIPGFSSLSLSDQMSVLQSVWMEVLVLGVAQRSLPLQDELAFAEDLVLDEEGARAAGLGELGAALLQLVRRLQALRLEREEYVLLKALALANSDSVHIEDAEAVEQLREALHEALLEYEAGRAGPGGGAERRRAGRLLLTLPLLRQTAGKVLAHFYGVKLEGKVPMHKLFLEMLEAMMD
Sequence of X-box-binding protein 1 (Homo sapiens) (P17861 whole entry, looked up): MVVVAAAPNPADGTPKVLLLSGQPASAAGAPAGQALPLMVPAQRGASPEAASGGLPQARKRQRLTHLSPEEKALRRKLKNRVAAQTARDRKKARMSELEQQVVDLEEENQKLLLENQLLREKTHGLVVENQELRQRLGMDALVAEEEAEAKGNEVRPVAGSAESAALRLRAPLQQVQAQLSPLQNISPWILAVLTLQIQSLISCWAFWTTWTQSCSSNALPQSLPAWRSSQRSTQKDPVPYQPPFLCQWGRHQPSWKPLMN
Sequence of Estrogen receptor (Homo sapiens) (P03372 whole entry, looked up, the tested form may be a part): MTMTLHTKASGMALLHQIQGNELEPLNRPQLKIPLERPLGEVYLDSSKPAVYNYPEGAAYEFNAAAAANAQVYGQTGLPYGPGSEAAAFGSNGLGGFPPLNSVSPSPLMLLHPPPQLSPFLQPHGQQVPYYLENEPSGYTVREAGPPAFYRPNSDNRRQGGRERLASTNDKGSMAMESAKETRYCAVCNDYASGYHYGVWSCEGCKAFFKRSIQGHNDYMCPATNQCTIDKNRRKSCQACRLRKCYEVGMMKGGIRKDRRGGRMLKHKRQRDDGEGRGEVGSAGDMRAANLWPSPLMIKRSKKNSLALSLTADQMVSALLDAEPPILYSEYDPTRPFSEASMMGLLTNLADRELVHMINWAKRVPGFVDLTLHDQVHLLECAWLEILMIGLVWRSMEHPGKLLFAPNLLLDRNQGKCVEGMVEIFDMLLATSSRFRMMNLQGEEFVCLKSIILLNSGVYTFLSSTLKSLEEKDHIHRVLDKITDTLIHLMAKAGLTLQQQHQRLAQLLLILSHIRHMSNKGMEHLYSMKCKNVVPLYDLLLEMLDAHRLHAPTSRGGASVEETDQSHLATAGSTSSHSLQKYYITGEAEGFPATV

SMILES	AC50 [1]	outcome [2]	outcome [3]	outcome [4]	outcome [5]	AC50 [6]	outcome [7]	AC50 [8]	outcome [1]	outcome [6]	outcome [8]	outcome [9]	outcome [10]	AC50 [3]	AC50 [4]
Nc1ccc(Oc2cccc(Oc3ccc(N)cc3)c2)cc1	27.4 µM (active)	inactive	inactive	inactive	inactive	2.58 µM (active)	inactive	42 µM (active)	–	–	–	–	–	–	–
CCCCCCCCCCCCCCCC[N+](C)(C)Cc1ccccc1	–	inactive	inactive	inactive	inactive	–	inactive	–	inactive	inactive	inactive	–	–	–	–
COC(=O)C1CCC(C(=O)OC)CC1 (stereo unspecified)	55.4 µM (active)	inactive	inactive	inactive	–	–	inactive	–	inactive	inactive	inactive	inactive	–	–	–
OCCCC(F)(F)C(F)(F)C(F)(F)F	–	inactive	inactive	inactive	inactive	–	inactive	–	inactive	inactive	inactive	–	inactive	–	–
CC(CCl)OP(=O)(OC(C)CCl)OC(C)CCl (stereo unspecified)	–	inactive	inactive	inactive	inactive	–	inactive	–	inactive	inactive	inactive	–	–	–	–
CCN(Cc1cccc(S(=O)(=O)O)c1)c1ccc(C(=C2C=CC(=[N+](CC)Cc3cccc(S(=O)(=O)O)c3)C=C2)c2ccc(O)cc2S(=O)(=O)[O-])cc1	–	inactive	inactive	inactive	inactive	–	inactive	–	inactive	inactive	inactive	inactive	–	–	–
NC(=O)C(F)(F)C(F)(F)C(F)(F)C(F)(F)F	–	inactive	inactive	inactive	inactive	–	inactive	–	inactive	inactive	inactive	–	inactive	–	–
FC(F)(F)C(F)(F)C(F)(F)C(F)(F)C(F)(F)C(F)(F)C(F)(F)I	–	inactive	inactive	inactive	inactive	3.7 µM (active)	inactive	–	inactive	–	inactive	–	–	–	–
CS(C)(=O)=O	–	inactive	inactive	inactive	inactive	–	inactive	–	inactive	inactive	inactive	–	–	–	–
O=C(O)C=C(C(F)(F)F)C(F)(F)F	–	inactive	inactive	inactive	inactive	–	inactive	–	inactive	inactive	inactive	–	inactive	–	–
CC(C)(C)C(=O)CC(=O)C(F)(F)C(F)(F)C(F)(F)F	–	inactive	inactive	inactive	inactive	–	inactive	–	inactive	inactive	inactive	–	–	–	–
[Co]	–	inactive	inactive	inactive	inactive	32.5 µM (active)	inactive	–	inactive	–	inactive	–	inactive	–	–
O=S(=O)(OCCOC(F)(F)F)C(F)(F)F	–	inactive	inactive	inactive	inactive	–	inactive	–	inactive	inactive	inactive	inactive	inactive	–	–
CCCCCCCCC(F)(F)C(F)(F)C(F)(F)C(F)(F)C(F)(F)C(F)(F)F	–	inactive	inactive	inactive	inactive	–	inactive	–	inactive	inactive	inactive	–	inactive	–	–
C#C[C@]1(O)CC[C@H]2[C@@H]3CCc4cc(OC)ccc4[C@H]3CC[C@@]21C	–	inactive	–	–	inactive	0.00914 µM (active)	inactive	–	inactive	–	inactive	–	inactive	139 µM (active)	0.921 µM (active)
FC(F)(F)C(F)(F)C(F)(F)C(F)(F)C(F)(F)CCI	–	inactive	inactive	inactive	inactive	41 µM (active)	inactive	–	inactive	–	inactive	inactive	–	–	–

SMILES	AC50 [1]	outcome [2]	outcome [3]	outcome [4]	outcome [5]	AC50 [6]	outcome [7]	AC50 [8]	outcome [1]	outcome [6]	outcome [8]	outcome [9]	outcome [10]	AC50 [3]	AC50 [4]
FC(F)(F)C(F)(F)C(F)(F)C(F)(F)C(F)(F)C(F)(F)CC1CO1 (stereo unspecified)	–	inactive	inactive	inactive	inactive	–	inactive	–	inactive	inactive	inactive	inactive	inactive	–	–
FC(F)(F)C(F)(F)C(F)(F)N(C(F)(F)C(F)(F)C(F)(F)F)C(F)(F)C(F)(F)C(F)(F)F	–	inactive	inactive	inactive	inactive	–	inactive	–	inactive	inactive	inactive	–	inactive	–	–
FC(F)(F)C(F)(F)C(F)(F)C(F)(F)C(F)(F)C(F)(F)CCS	–	inactive	inactive	inactive	inactive	–	inactive	–	inactive	inactive	inactive	–	inactive	–	–
CCCCOc1ccc(N)cc1	–	inactive	inactive	inactive	inactive	–	inactive	–	inactive	inactive	inactive	inactive	inactive	–	–
O=S(=O)(O)c1ccc2ccccc2c1	–	inactive	inactive	inactive	–	–	–	–	inactive	inactive	inactive	inactive	inactive	–	29.3 µM (active)
c1ccc(B(c2ccccc2)c2ccccc2)cc1	–	inactive	inactive	–	inactive	5.7 µM (active)	inactive	31.7 µM (active)	inactive	–	–	inactive	inactive	–	20.7 µM (active)
FC(F)(F)C(F)(F)C(F)(F)C(F)(F)C(F)(F)C(F)(F)C(F)(F)Br	–	inactive	inactive	inactive	inactive	–	inactive	–	inactive	inactive	inactive	–	inactive	–	–
COC(OC(C)=O)c1ccccc1 (stereo unspecified)	–	inactive	inactive	inactive	inactive	–	inactive	–	inactive	inactive	inactive	–	–	–	–
O[Si](c1ccccc1)(c1ccccc1)c1ccccc1	–	inactive	inactive	inactive	inactive	4.11 µM (active)	inactive	–	inactive	–	inactive	–	–	–	–
CCCCCCC(C)OC(=O)CCCCC(=O)OC(C)CCCCCC (stereo unspecified)	–	inactive	inactive	inactive	inactive	–	inactive	–	inactive	inactive	inactive	–	–	–	–
C=CC(F)(F)C(F)(F)C(F)(F)C(F)(F)C(F)(F)C(F)(F)C(F)(F)C(F)(F)C=C	–	inactive	inactive	inactive	inactive	2.76 µM (active)	inactive	–	inactive	–	inactive	inactive	–	–	–
CCCCC(CC)COP(=O)(O)OCC(CC)CCCC (stereo unspecified)	42.7 µM (active)	inactive	inactive	–	inactive	–	–	–	–	inactive	inactive	–	–	–	27.6 µM (active)
FC(F)(F)C(F)(F)C(F)(F)C(F)(F)C(F)(F)C(F)(F)C(F)(F)C(F)(F)CCS	–	inactive	inactive	inactive	inactive	–	inactive	–	inactive	inactive	inactive	–	inactive	–	–
CC(C)c1ccccc1N	–	inactive	inactive	–	inactive	–	inactive	–	inactive	inactive	inactive	inactive	inactive	–	35.5 µM (active)
O=C(CC(=O)C(F)(F)C(F)(F)F)C(F)(F)F	150 µM (active)	inactive	inactive	inactive	–	–	inactive	–	inactive	inactive	inactive	inactive	inactive	–	–
CCc1ccc(C(c2ccc(CC)cc2)C(Cl)Cl)cc1	–	inactive	inactive	–	inactive	7.49 µM (active)	–	–	inactive	–	inactive	–	–	–	2.84 µM (active)

— PubChem BioAssay (EPA / NIEHS)
